According to PubChem BioAssay (EPA / NIEHS):
Results filed as inconclusive are left out. The source made the active and inactive calls. Rule for the calls: active = hit-call score of the fitted dose curve at least 0.9, where 1 is the maximum; inconclusive = response in the unintended direction; inactive = score below 0.9.

Assays:
[1] = biological target: human Leukotriene B4 Receptor 1 (LTB4-BLT1), LTB4R (gene 1241) (UniProt Q15722); assay: NVS_GPCR_hLTB4_BLT1: NovaScreen (NVS) G Protein-Coupled Receptor Assay for human Leukotriene B4 Receptor 1 (LTB4-BLT1) (AID 2283271)
Sequence of human Leukotriene B4 Receptor 1 (LTB4-BLT1), LTB4R (gene 1241) (Q15722 whole entry, looked up): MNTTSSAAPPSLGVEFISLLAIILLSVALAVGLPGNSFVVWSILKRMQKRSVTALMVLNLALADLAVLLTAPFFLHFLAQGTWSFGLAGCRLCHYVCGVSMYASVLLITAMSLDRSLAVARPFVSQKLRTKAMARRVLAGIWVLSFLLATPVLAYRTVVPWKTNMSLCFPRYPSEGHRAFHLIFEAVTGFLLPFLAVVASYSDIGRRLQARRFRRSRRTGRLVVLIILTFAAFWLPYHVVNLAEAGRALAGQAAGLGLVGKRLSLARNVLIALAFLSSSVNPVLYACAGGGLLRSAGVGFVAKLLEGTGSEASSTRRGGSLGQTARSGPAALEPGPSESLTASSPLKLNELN
Summary of the method: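 Radioligand displacement binding on receptor extracted from human neutrophils, cell-free, 1 h after dosing; filter-based scintillation counting. Primary screen in duplicate at 25 uM, actives retested in concentration-response up to 50 uM; loss of signal versus DMSO.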

[2] = biological target: human Purinergic Receptor P2Y, P2RY1 (gene 5028) (UniProt P47900); assay: NVS_GPCR_hPY2: NovaScreen (NVS) G Protein-Coupled Receptor Assay for human Purinergic Receptor P2Y (AID 2283281)
Summary of the method: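 Cell-free radioligand binding using U937-derived protein, 1 h after dosing, filter-based scintillation counting. Screened in duplicate at 25 uM; actives rerun as concentration-response up to 50 uM; loss of signal versus DMSO.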

[3] = biological target: D(1A) dopamine receptor (Homo sapiens) (UniProt P21728); assay: NVS_GPCR_hDRD1: NovaScreen (NVS) G Protein-Coupled Receptor Assay for human Dopamine Receptor D1 (DRD1) (AID 2283269)
Sequence of D(1A) dopamine receptor (Homo sapiens) (P21728 whole entry, looked up): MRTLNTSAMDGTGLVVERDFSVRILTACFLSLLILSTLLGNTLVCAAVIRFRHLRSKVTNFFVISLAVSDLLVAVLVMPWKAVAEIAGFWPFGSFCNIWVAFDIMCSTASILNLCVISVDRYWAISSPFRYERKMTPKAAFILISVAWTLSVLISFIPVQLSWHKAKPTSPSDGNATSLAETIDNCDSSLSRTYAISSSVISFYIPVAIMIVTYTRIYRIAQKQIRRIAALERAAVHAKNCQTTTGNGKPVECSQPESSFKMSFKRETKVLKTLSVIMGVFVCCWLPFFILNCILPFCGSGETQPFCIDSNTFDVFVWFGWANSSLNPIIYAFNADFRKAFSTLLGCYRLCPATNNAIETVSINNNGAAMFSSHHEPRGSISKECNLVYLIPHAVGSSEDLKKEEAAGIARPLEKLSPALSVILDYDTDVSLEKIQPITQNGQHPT
Summary of the method: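 Extracted HEK293 DRD1 is incubated 1 h with compound and a tritiated or iodinated radioligand, then filtered and counted. Screening runs 25 uM in duplicate with on-plate positive and negative controls.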

[4] = biological target: human Opioid Receptor Delta 1 (Opiate D1), OPRD1 (gene 4985) (UniProt P41143); assay: NVS_GPCR_hOpiate_D1: NovaScreen (NVS) G Protein-Coupled Receptor Assay for human Opioid Receptor Delta 1 (Opiate D1) (AID 2283280)
Sequence of human Opioid Receptor Delta 1 (Opiate D1), OPRD1 (gene 4985) (P41143 whole entry, looked up): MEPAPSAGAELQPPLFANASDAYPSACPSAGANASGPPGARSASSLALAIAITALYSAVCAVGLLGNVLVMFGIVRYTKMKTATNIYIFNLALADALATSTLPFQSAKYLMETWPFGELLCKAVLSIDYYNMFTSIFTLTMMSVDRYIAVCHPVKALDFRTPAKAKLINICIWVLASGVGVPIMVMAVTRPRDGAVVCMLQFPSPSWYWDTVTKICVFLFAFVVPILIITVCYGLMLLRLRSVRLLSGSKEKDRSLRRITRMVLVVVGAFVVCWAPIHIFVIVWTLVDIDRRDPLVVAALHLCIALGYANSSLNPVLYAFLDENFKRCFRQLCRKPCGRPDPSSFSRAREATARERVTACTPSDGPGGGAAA
Summary of the method: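 Radioligand displacement on membranes from CHO cells expressing the receptor, read by filter scintillation counting 1 h after dosing. Duplicate single-point screen at 25 uM, then concentration series for actives; loss of signal versus DMSO.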

[5] = biological target: human Thromboxane A2 Receptor (TXA2), TBXA2R (gene 6915) (UniProt P21731); assay: NVS_GPCR_hTXA2: NovaScreen (NVS) G Protein-Coupled Receptor Assay for human Thromboxane A2 Receptor (TXA2) (AID 2283282);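 note: actives reduce bound radioligand signal relative to DMSO baseline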
Sequence of human Thromboxane A2 Receptor (TXA2), TBXA2R (gene 6915) (P21731 whole entry, looked up): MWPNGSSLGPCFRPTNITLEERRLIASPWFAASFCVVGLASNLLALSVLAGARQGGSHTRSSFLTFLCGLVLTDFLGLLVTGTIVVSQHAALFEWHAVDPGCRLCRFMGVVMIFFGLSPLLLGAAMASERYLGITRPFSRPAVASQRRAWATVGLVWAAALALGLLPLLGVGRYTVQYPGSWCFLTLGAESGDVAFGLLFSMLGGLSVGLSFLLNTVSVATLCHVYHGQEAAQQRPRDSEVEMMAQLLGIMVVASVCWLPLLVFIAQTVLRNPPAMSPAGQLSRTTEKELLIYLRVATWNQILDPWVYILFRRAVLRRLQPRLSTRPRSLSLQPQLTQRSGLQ
Summary of the method: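 Biochem binding, human platelets, cell-free; competitive radioligand displacement; 1 h; filter radiodetection. 25 uM duplicate primary, conc. series secondary; DMSO neg. ctrl.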

[6] = biological target: human Dopamine Receptor D2 (DRD2), DRD2 (gene 1813) (UniProt P14416); assay: NVS_GPCR_hDRD2s: NovaScreen (NVS) G Protein-Coupled Receptor Assay for human Dopamine Receptor D2 (DRD2) (AID 2283266)
Sequence of human Dopamine Receptor D2 (DRD2), DRD2 (gene 1813) (P14416 whole entry, looked up): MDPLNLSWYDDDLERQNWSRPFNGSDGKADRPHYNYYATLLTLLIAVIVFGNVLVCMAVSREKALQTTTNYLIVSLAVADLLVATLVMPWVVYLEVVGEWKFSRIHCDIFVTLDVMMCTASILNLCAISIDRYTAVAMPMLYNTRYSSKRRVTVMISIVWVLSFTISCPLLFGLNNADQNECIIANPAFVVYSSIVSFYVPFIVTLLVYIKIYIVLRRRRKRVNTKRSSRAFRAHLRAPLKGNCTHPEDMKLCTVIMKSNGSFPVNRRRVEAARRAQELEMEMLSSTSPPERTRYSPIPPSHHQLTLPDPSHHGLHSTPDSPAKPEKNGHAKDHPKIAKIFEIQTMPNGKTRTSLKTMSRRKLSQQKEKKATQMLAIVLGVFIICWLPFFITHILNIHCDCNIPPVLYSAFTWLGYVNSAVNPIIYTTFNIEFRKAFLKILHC
Summary of the method: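 Radioligand displacement used human DRD2 membranes extracted from CHO cells and was read by filter-based scintillation counting after 1.5 hours. Primary screening was in duplicate at 25 uM. Loss of signal versus DMSO was fitted, with concentration series in follow-up.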

[7] = biological target: Muscarinic acetylcholine receptor M5 (Homo sapiens) (UniProt P08912); assay: NVS_GPCR_hM5: NovaScreen (NVS) G Protein-Coupled Receptor Assay for human Muscarinic, M5 Receptor (AID 2283275)
Sequence of Muscarinic acetylcholine receptor M5 (Homo sapiens) (P08912 whole entry, looked up): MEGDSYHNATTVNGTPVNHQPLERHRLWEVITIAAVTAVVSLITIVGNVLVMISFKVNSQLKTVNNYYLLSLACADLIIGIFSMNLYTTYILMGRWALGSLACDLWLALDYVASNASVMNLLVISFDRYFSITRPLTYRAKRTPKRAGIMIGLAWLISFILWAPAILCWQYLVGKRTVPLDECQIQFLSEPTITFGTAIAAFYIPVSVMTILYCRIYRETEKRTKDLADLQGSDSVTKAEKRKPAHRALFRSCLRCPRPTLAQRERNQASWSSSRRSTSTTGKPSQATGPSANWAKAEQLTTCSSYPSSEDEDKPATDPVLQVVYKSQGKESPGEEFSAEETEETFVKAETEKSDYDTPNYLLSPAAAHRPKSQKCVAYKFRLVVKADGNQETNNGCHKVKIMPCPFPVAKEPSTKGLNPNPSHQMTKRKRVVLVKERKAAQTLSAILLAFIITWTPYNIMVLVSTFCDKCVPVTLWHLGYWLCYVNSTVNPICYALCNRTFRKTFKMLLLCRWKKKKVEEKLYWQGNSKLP
Summary of the method: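 Radioligand displacement on CHO-derived membrane preparations, 1 h, filter-based scintillation counting. Single-concentration duplicate screen at 25 uM; hits (e.g. 30% inhibition) retested in singleton concentration-response up to 50 uM. Loss of binding fitted versus DMSO.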

[8] = biological target: human Neurokinin, NK2 Receptor, TACR2 (gene 6865) (UniProt P21452); assay: NVS_GPCR_hNK2: NovaScreen (NVS) G Protein-Coupled Receptor Assay for human Neurokinin, NK2 Receptor (AID 2283278);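 note: actives reduce bound radioligand signal relative to DMSO baseline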
Sequence of human Neurokinin, NK2 Receptor, TACR2 (gene 6865) (P21452 whole entry, looked up): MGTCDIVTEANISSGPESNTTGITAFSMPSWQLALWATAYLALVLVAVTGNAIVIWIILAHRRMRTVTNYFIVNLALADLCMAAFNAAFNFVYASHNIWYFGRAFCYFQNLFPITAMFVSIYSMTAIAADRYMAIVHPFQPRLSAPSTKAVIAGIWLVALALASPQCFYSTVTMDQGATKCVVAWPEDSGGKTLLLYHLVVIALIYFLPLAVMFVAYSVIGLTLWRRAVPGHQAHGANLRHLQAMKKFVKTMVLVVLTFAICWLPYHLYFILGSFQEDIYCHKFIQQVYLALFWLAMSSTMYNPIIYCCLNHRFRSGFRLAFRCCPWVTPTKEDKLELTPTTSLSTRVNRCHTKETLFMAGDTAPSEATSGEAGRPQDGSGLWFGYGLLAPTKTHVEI
Summary of the method: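 Test chemicals displace a radioligand from receptor prepared from CHO cells in a cell-free format, read after 4 hours by scintillation counting on filters. Screening starts at 25 uM in duplicate, and active chemicals then go to concentration series.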

[9] = biological target: human Endothelin Receptor Type B (ETB), EDNRB (gene 1910) (UniProt P24530); assay: NVS_GPCR_hETB: NovaScreen (NVS) G Protein-Coupled Receptor Assay for human Endothelin Receptor Type B (ETB) (AID 2283267)
Sequence of human Endothelin Receptor Type B (ETB), EDNRB (gene 1910) (P24530 whole entry, looked up): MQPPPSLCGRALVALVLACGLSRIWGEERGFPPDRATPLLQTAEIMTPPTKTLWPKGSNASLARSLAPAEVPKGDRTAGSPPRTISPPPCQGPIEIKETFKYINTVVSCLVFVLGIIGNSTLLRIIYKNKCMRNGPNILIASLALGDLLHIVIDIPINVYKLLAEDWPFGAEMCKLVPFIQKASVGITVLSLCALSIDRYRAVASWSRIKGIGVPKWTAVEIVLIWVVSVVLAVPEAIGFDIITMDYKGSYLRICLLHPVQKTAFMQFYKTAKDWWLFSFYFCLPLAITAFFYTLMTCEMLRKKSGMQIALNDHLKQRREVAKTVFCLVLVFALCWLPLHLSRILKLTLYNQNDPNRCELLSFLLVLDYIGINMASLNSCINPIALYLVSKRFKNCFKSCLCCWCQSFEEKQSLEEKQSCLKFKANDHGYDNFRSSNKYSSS
Summary of the method: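 Human astrocytoma cell membranes; radioligand competitive binding read by filter scintillation counting 4 hours after dosing. Single-concentration duplicate screen at 25 uM, then singleton concentration-response up to 50 uM; loss of signal versus DMSO.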

[10] = biological target: human Orphanin, Opioid Related Nociceptin Receptor 1 (ORL1), OPRL1 (gene 4987) (UniProt P41146); assay: NVS_GPCR_hORL1: NovaScreen (NVS) G Protein-Coupled Receptor Assay for human Orphanin, Opioid Related Nociceptin Receptor 1 (ORL1) (AID 2283283)
Summary of the method: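 Filter-based radioligand displacement with receptor extracted from HEK293 cells, read 1 hour after dosing by scintillation counting. Duplicate single-point screen at 25 uM; qualifying chemicals then run in concentration-response to 50 uM, analysed relative to DMSO.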

[11] = biological target: Muscarinic acetylcholine receptor M2 (Homo sapiens) (UniProt P08172); assay: NVS_GPCR_hM2: NovaScreen (NVS) G Protein-Coupled Receptor Assay for human Muscarinic, M2 Receptor (AID 2283273)
Sequence of Muscarinic acetylcholine receptor M2 (Homo sapiens) (P08172 whole entry, looked up): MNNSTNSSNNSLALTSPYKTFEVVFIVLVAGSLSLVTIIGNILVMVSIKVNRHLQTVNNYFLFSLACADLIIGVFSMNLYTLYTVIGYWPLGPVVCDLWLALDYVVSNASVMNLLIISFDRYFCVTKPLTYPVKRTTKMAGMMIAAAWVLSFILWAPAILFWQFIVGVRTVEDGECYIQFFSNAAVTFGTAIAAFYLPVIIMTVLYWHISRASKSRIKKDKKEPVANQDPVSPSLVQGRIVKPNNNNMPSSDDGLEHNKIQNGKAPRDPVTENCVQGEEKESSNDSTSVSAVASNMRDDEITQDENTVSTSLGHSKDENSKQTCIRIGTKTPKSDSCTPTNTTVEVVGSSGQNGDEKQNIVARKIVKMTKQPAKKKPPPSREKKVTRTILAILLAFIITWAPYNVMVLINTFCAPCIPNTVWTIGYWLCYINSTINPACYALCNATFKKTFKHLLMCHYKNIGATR
Summary of the method: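 Radioligand displacement on human M2 receptor membranes from CHO cells, 1 h incubation, filtration with scintillation counting. Primary screen in duplicate at 25 uM; actives retested in concentration series; loss of signal fitted versus DMSO.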

[12] = biological target: human Muscarinic, M4 Receptor, CHRM4 (gene 1132) (UniProt P08173); assay: NVS_GPCR_hM4: NovaScreen (NVS) G Protein-Coupled Receptor Assay for human Muscarinic, M4 Receptor (AID 2283274)
Sequence of human Muscarinic, M4 Receptor, CHRM4 (gene 1132) (P08173 whole entry, looked up): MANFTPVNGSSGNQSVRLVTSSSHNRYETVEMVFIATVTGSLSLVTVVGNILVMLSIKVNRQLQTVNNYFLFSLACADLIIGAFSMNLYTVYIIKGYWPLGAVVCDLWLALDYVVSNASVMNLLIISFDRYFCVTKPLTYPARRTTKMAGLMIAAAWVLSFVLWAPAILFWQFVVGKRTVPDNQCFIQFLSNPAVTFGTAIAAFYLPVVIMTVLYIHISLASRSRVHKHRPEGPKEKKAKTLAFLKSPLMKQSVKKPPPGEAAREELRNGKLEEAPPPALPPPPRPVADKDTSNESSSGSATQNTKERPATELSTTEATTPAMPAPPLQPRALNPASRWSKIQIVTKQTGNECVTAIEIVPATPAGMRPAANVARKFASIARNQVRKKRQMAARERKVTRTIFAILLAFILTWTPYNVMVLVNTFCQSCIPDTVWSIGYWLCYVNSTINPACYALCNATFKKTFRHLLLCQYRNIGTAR
Summary of the method: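 Cell-free radioligand displacement using CHO-derived human M4 receptor protein, 1 h after dosing; bound radioactivity by filtration and scintillation counting. Primary screen single 25 uM duplicate, actives followed in concentration series.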

[13] = biological target: human Neuropeptide Receptor Y1 (NPY1), NPY1R (gene 4886) (UniProt P25929); assay: NVS_GPCR_hNPY1: NovaScreen (NVS) G Protein-Coupled Receptor Assay for human Neuropeptide Receptor Y1 (NPY1) (AID 2283276)
Summary of the method: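 Cell-free radioligand binding using receptor extracted from SK-N-MC cells, 1 h incubation, filter-based scintillation counting. Primary screen single concentration 25 uM in duplicate; actives followed in concentration series. Loss of bound signal scored versus DMSO.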

[14] = biological target: human Vasopressin 1A Receptor (V1A), AVPR1A (gene 552) (UniProt P37288); assay: NVS_GPCR_hV1A: NovaScreen (NVS) G Protein-Coupled Receptor Assay for human Vasopressin 1A Receptor (V1A) (AID 2283284)
Summary of the method: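 Cell-free radioligand displacement on human platelet preparations, 1.5 h incubation, filter-based scintillation counting. Chemicals first tested in duplicate at 25 uM; actives then run in concentration-response up to 50 uM, loss of signal fitted against DMSO.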

[15] = biological target: human Neurotensin Receptor (NTS), NTSR1 (gene 4923) (UniProt P30989); assay: NVS_GPCR_hNTS: NovaScreen (NVS) G Protein-Coupled Receptor Assay for human Neurotensin Receptor (NTS) (AID 2283279)
Summary of the method: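 Radioligand displacement on human NTSR1 protein from CHO cells, cell-free, 1 h, filter-based scintillation counting. Primary screen at 25 uM in duplicate; hits rerun in concentration-response up to 50 uM.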

[16] = biological target: human Histamine 1 Receptor (H1), HRH1 (gene 3269) (UniProt P35367); assay: NVS_GPCR_hH1: NovaScreen (NVS) G Protein-Coupled Receptor Assay for human Histamine 1 Receptor (H1) (AID 2283268)
Sequence of human Histamine 1 Receptor (H1), HRH1 (gene 3269) (P35367 whole entry, looked up): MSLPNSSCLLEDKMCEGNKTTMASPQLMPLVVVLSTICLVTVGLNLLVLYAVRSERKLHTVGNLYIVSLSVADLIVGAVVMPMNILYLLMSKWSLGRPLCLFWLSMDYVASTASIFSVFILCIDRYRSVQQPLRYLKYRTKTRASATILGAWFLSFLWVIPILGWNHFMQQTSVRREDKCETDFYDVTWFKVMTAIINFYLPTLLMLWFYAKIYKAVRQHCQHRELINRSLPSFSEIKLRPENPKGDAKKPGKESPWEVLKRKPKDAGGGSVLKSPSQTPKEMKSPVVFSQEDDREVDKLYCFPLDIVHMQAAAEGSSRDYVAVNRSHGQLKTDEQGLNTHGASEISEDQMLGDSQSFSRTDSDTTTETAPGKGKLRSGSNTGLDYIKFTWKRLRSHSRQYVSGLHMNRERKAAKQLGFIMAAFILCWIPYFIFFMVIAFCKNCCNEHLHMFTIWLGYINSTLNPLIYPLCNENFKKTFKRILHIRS
Summary of the method: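 Cell-free radioligand displacement at human H1 receptor, 1 h, filter scintillation counting; primary screen 25 uM in duplicate, hits in concentration series; loss of binding fitted vs DMSO.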

[17] = biological target: human Endothelin Receptor Type A (ETA), EDNRA (gene 1909) (UniProt P25101); assay: NVS_GPCR_hETA: NovaScreen (NVS) G Protein-Coupled Receptor Assay for human Endothelin Receptor Type A (ETA) (AID 2283265)
Summary of the method: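 Cell-free radioligand displacement using SH-SY5Y-derived protein, 3 h incubation, filter-based scintillation counting. Primary screen in duplicate at 25 uM; actives then run in concentration-response up to 50 uM; loss of binding fitted versus DMSO.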

[18] = biological target: Muscarinic acetylcholine receptor M1 (Homo sapiens) (UniProt P11229); assay: NVS_GPCR_hM1: NovaScreen (NVS) G Protein-Coupled Receptor Assay for human Muscarinic, M1 Receptor (AID 2283270)
Summary of the method: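 Cell-free radioligand displacement using membrane protein extracted from CHO cells, read by filter-based scintillation counting 1 h after dosing. Loss of bound signal fitted versus DMSO; primary screen single concentration 25 uM in duplicate, actives followed by concentration series.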

[19] = biological target: Muscarinic acetylcholine receptor M3 (Homo sapiens) (UniProt P20309); assay: NVS_GPCR_hM3: NovaScreen (NVS) G Protein-Coupled Receptor Assay for human Muscarinic, M3 Receptor (AID 2283272)
Summary of the method: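 Radioligand displacement binding on human M3 receptor in CHO-derived membranes, 1 h incubation, filter-based scintillation counting. Primary screen in duplicate at 25 uM; actives followed up in concentration series; loss of signal versus DMSO.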

For `CCCCC(CC)CO` (stereo not given), the outcome [1] was “inactive”.
In the case of `CC(COCC(C)OC(=O)c1ccccc1)OC(=O)c1ccccc1` (stereo not given), the outcome [2] is reported as “inactive”.
For `O=C1OC(c2ccc(O)cc2)(c2ccc(O)cc2)c2ccccc21`, the AC50 [3] was 4.96 µM (active), the AC50 [4] was 6.64 µM (active) and the AC50 [5] was 0.454 µM (active).
`COc1ccc(OC(F)(F)F)cc1CN[C@H]1CCCN[C@H]1c1ccccc1` was tested, and the outcome [6] was “inactive”, the AC50 [3] was 25 µM (active) and the AC50 [7] was 9.18 µM (active). The AC50 [8] was 13.5 µM (active).
In the case of `CC(N)=O`, the outcome [9] is reported as “inactive”.
`C#CC(O)C(CC)CCCC` (stereo not given) was tested, and the outcome [10] was “inactive”.
With `NC(=Nc1ccccc1)Nc1ccccc1` the AC50 [11] was 19.8 µM (active) and the AC50 [12] was 14.9 µM (active).
In the case of `O=NO`, the outcome [12] is reported as “inactive”.
`Cn1cnc2c1c(=O)[nH]c(=O)n2C` was tested, and the outcome [3] was “inactive”, the outcome [12] was “inactive” and the outcome [4] was “inactive”.
With `Oc1ccc(O)cc1` the AC50 [13] was 10.8 µM (active), the outcome [8] was “inactive” and the outcome [14] was “inactive”.
For `CN(C)CCCN1c2ccccc2Sc2ccc(Cl)cc21`, the AC50 [8] was 25 µM (active) and the AC50 [15] was 14.5 µM (active).
In the case of `CSc1ccc(Oc2ccc(S(N)(=O)=O)cc2CN(C)C)cc1C`, the AC50 [6] is reported as 15 µM (active), the AC50 [16] is reported as 19.6 µM (active) and the AC50 [3] is reported as 5.11 µM (active). For the same molecule, the outcome [1] was “inactive”, the AC50 [8] was 6.33 µM (active) and the AC50 [4] was 15 µM (active).
In the case of `CO[C@@H]1COCC[C@@H]1N[C@@H]1CC[C@@](C(=O)N2CCc3ncc(C(F)(F)F)cc3C2)(C(C)C)C1`, the AC50 [11] is reported as 12.3 µM (active), the AC50 [12] is reported as 25 µM (active) and the outcome [14] is reported as “inactive”.
With `CCc1cc(C2=C(C(=O)O)N(c3ccccc3C(F)(F)F)S(=O)(=O)c3ccccc32)cc2c1OCO2` the AC50 [17] was 0.0451 µM (active), the AC50 [9] was 0.442 µM (active) and the AC50 [1] was 17.1 µM (active). The AC50 [8] was 25 µM (active) and the AC50 [5] was 3.08 µM (active).
In the case of `S=c1[nH]c2ccccc2s1`, the outcome [8] is reported as “inactive”.
With `CCCCOC(=O)CCCCC(=O)OCCCC` the outcome [15] was “inactive”.
`C/C=C/C=C/C(=O)O` was tested, and the outcome [15] was “inactive”.
For `O=Cc1ccccc1C=O`, the AC50 [17] was 19.2 µM (active), the AC50 [11] was 17 µM (active) and the AC50 [13] was 12.9 µM (active). The AC50 [5] was 16.7 µM (active) and the AC50 [10] was 25 µM (active).
In the case of `CCCCCCCCCCCCCCOS(=O)(=O)O`, the AC50 [6] is reported as 15.1 µM (active), the AC50 [16] is reported as 28.1 µM (active) and the AC50 [3] is reported as 5.18 µM (active). For the same molecule, the AC50 [18] was 25 µM (active), the AC50 [19] was 25 µM (active) and the AC50 [12] was 31.9 µM (active). The AC50 [7] was 16.5 µM (active), the AC50 [8] was 46.3 µM (active) and the AC50 [4] was 8.07 µM (active). The AC50 [2] was 10.3 µM (active), the AC50 [5] was 7.59 µM (active) and the AC50 [10] was 16.3 µM (active).
For `CN(C)C(=O)NC1(c2ccccc2)CCN(CC[C@@]2(c3ccc(F)c(F)c3)CN(C(=O)c3ccccc3)CCO2)CC1`, the outcome [6] was “inactive”, the AC50 [11] was 9.11 µM (active) and the AC50 [12] was 16.9 µM (active). For the same molecule, the AC50 [7] was 12.8 µM (active) and the AC50 [8] was 0.00564 µM (active).
`CCCCCCC(CCCCCCCCCCC(=O)OCC(COC(C)=O)OC(C)=O)OC(C)=O` (stereo not given) was tested, and the AC50 [5] was 4.54 µM (active).
For `Cc1cc(SC2=C(O)C[C@@](CCc3ccc(N)cc3)(C(C)C)OC2=O)c(C(C)(C)C)cc1CO`, the outcome [6] was “inactive”, the outcome [16] was “inactive” and the outcome [3] was “inactive”. For the same molecule, the outcome [18] was “inactive”, the outcome [12] was “inactive” and the outcome [7] was “inactive”. The AC50 [5] was 0.881 µM (active).
With `O=C(O)c1[nH]n(-c2ccc(S(=O)(=O)O)cc2)c(=O)c1N=Nc1ccc(S(=O)(=O)O)cc1` the outcome [6] was “inactive”, the AC50 [3] was 19.2 µM (active) and the outcome [19] was “inactive”. The outcome [11] was “inactive”.
With `CC(=O)[C@@]1(O)CC[C@H]2[C@@H]3CCC4=CC(=O)CC[C@]4(C)[C@H]3CC[C@@]21C` the AC50 [11] was 0.617 µM (active).
`O=C(NS(=O)(=O)/C=C/c1cccs1)c1ccc(F)cc1Br` was tested, and the outcome [9] was “inactive”.
